Assays:
Test in all cases: PBM binding z-score (relative to random genomic background probes); higher = stronger binding; sequences stand for … in GC…GCGATTGACAGCGTAGAATGAAGG
[1] = system: FXR:RXRa (NR concentration 270 nM, RXRa partner concentration 90 nM)
In short: (§1)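 Custom Agilent 4×180K protein-binding microarrays carried double-stranded probes. Their 34-nt variable regions held direct-repeat seeds, single-nucleotide variants, half-site ablations and random human genomic background sequences. Arrays were incubated 1 h with ligand-free nuclear receptor dimers in PBS pH 7.4, 2% milk, 0.02% Triton X-100, 1 mM DTT, 0.2 mg/mL BSA and 0.4 mg/ml salmon testes DNA. Antibodies against each partner (one per run) detected binding, and scanned fluorescence was regression-normalized. Binding z-scores use random background probes as reference.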

[2] = system: LXRa:RXRa (NR concentration 270 nM, RXRa partner concentration 90 nM)
In short: as §1

[3] = system: LXRa homodimer (NR concentration 270 nM)
In short: as §1

[4] = system: LXRb:RXRa (NR concentration 270 nM, RXRa partner concentration 90 nM)
In short: as §1

[5] = system: LXRb homodimer (NR concentration 270 nM)
In short: as §1

[6] = system: PPARa:RXRa (NR concentration 270 nM, RXRa partner concentration 90 nM)
In short: as §1

[7] = system: PPARg:RXRa (NR concentration 180 nM, RXRa partner concentration 90 nM)
In short: as §1

[8] = system: PPARg:RXRa 270nM:90nM, anti-RXR (NR concentration 270 nM, RXRa partner concentration 90 nM)
In short: as §1

[9] = system: PPARg:RXRa 30nM:10nM, anti-RXR (NR concentration 30 nM, RXRa partner concentration 10 nM)
In short: as §1

[10] = system: PPARg:RXRa 90nM:30nM, anti-RXR (NR concentration 90 nM, RXRa partner concentration 30 nM)
In short: as §1

[11] = system: PPARg:RXRa DBDmut IVT, anti-RXR (DBD mutation: RXRa K156A/R161A, NR concentration 270 nM, RXRa partner concentration 90 nM)
In short: as §1

[12] = system: PPARg:RXRa IVT, anti-PPARg (NR concentration 270 nM, RXRa partner concentration 90 nM)
In short: as §1

[13] = system: PPARg DBDmut:RXRa IVT, anti-PPARg (DBD mutation: PPARg1 K132A/R137A, NR concentration 270 nM, RXRa partner concentration 90 nM)
In short: as §1

[14] = system: PPARg DBDmut IVT, anti-PPARg (DBD mutation: PPARg1 K132A/R137A, NR concentration 270 nM)
In short: as §1

[15] = system: PPARg homodimer (NR concentration 180 nM)
In short: as §1

[16] = system: PXR homodimer (NR concentration 270 nM)
In short: as §1

[17] = system: RARa:RXR (NR concentration 270 nM, RXRa partner concentration 90 nM)
In short: as §1

[18] = system: RARa homodimer (NR concentration 270 nM)
In short: as §1

[19] = system: RARb:RXRa (NR concentration 270 nM, RXRa partner concentration 90 nM)
In short: as §1

[20] = system: PXR:RXRa (NR concentration 270 nM, RXRa partner concentration 90 nM)
In short: as §1

Sequence | PBM binding z-score [1] | PBM binding z-score [2] | PBM binding z-score [3] | PBM binding z-score [4] | PBM binding z-score [5] | PBM binding z-score [6] | PBM binding z-score [7] | PBM binding z-score [8] | PBM binding z-score [9] | PBM binding z-score [10] | PBM binding z-score [11] | PBM binding z-score [12] | PBM binding z-score [13] | PBM binding z-score [14] | PBM binding z-score [15] | PBM binding z-score [16] | PBM binding z-score [17] | PBM binding z-score [18] | PBM binding z-score [19] | PBM binding z-score [20]
CTCGAAAGGTCGTGCTCAGGTGAGTACACCAAAC | 5.63 | 3.63 | 0.149 | 3.14 | 0.685 | 4.94 | 3.11 | 4.4 | 1.61 | 2.91 | 1.21 | 2.09 | 1.56 | 1.04 | 2.94 | 0.541 | 4.67 | 0.374 | 4.05 | –
GGAACGGGGGCAAGTTGATAGCAGAGTTTGATGG | 3.27 | 2.87 | 0.913 | 4.45 | 7.1 | 4.02 | 3.2 | 4.52 | 2.09 | 3.58 | 4.41 | 5.53 | 10.8 | 12.6 | 2.77 | 2.97 | 2.7 | 2.02 | 3.54 | –
ATACCAAGGTTATCGTGAGGTCGTTGATACTAAC | 3.14 | 4.42 | 2.28 | 2.93 | 0.533 | 2.77 | 1.24 | 1.56 | 0.633 | 1.07 | 0.718 | 1.31 | 1.06 | 0.559 | 1.6 | 2.85 | – | 1.45 | 2.47 | 4.73
CAAACTAGGTCAAAGGTCAAAGTTGAGCCAACCA | 8.49 | 7.15 | 5.63 | 7.42 | 3.19 | 7.85 | 14 | 11.5 | 12.5 | 13.5 | 8.56 | 9.49 | 2.5 | 3.77 | 3.75 | 1.83 | – | 2.12 | 5.96 | 7.31
ATATGTAGGTAACATCCGGGTCATTCAGGCTATG | 1.82 | 2.79 | 0.798 | 2.48 | 0.596 | 4.36 | 5.15 | 4.17 | 1.8 | 3.15 | 6.71 | 7.04 | 2.61 | 1.59 | 1.75 | 2.16 | – | 0.771 | 1.66 | 3.14
CCTTGCGGGTCACTGACAGGTTATAGCATTTGGA | 4.69 | 3.74 | 0.0362 | 2.95 | -0.459 | 5.05 | 5.18 | 4.76 | 1.63 | 3.47 | 4.94 | 5.29 | -0.0944 | -0.215 | 2 | -0.0222 | – | 0.173 | 3.63 | 3.05
CGTCCAAGGTCAGAGAGGTCATTGAATGCCGAGT | 6.84 | 6.1 | 6.22 | 5.74 | 0.491 | 6.01 | 4.47 | 5.05 | 1.68 | 3.33 | 2.72 | 3.6 | 0.144 | -1.01 | 2.82 | 13.6 | 6.68 | 0.848 | – | –
GACACAGGGTCAGCTAGAGGCCAGAGTATGGAAA | 4.61 | 2.62 | -0.521 | 2.32 | -0.984 | 4.57 | 3.5 | 3.17 | 0.295 | 1.71 | 0.69 | 1.9 | -0.301 | -0.892 | 1.74 | -0.286 | – | -0.561 | 4.26 | 2.92

— the supplement of paper PMC6555819
